The target in experiment [1] is Cytochrome P450 1A2 (Homo sapiens) (UniProt P05177). Briefly: p450-cyp1a2 (AID 410; calls by dose curve; further: potency means the concentration at half of the fitted maximal effect). In outline:
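Luminescent readout of luciferin formed from Luciferin-ME by human CYP1A2; data normalized against complete inhibition by 57 uM furafylline. Enzyme 20nM, substrate 100uM at Km, 100mM KPO4 buffer, 60 min reaction at room temperature.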

Experiment [2] addresses Glucocorticoid receptor (Homo sapiens) (UniProt P04150). Briefly: GR-GFP Redistribution (AID 450;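 active means compounds whose dose series gives a full or clear partial fitted curve of increased nuclear translocation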; further: potency means the concentration at half of the fitted maximal effect). As to conditions: U2OS GR-GFP nuclear translocation, laser cytometry, 2 h.
The target is the same in experiment [3]. As to the kind of experiment: GR-EFC Redistribution (AID 451; calls by dose curve; further: potency means the concentration at half of the fitted maximal effect). Conditions: CHO-K1 GR-EFC translocation, beta-gal luminescence, 2 h. In outline: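 CHO-K1 cells stably expressing nuclear-localized β-gal enzyme acceptor and GR fused C-terminally to the enzyme donor fragment; ligand-driven nuclear translocation restores β-gal by complementation. Compounds titrated up to 46 uM final, 2 h at 37 °C; luminescence read.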

The target of experiment [4] is Mitogen-activated protein kinase 10 (Mus musculus) (UniProt Q61831). As to the kind of experiment: JNK3 AlphaScreen Assay (AID 530; active means well fitted curve in either direction with a large enough effect, not every such curve was filed as active;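 further: kinase came from lysate of stimulated human HepG2 cells; signal reports phosphorylation of biotinylated GST-cJun 1-79 at Ser73 with 10 µM ATP; series mostly up to about 57 µM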). In outline: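 Inhibitors reduce antibody binding to phosphorylated biotin-cJun, lowering AlphaScreen luminescence. Lysates from HepG2 cells pre-activated by IL-1beta plus TNF-alpha supplied JNK3; compounds were titrated.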
(Alpha assays give light when donor and acceptor beads are brought close together.)

Experiment [5] deals with 3',5'-cyclic-AMP phosphodiesterase 4B (Homo sapiens) (UniProt Q07343). Briefly: qHTS Assay for Inhibitors of PDE-IV (AID 607; active means well fitted activation curve with a large enough effect in the main read-out, with a control signal flat, not every such curve was filed as active). In outline: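 ACTOne HEK293 cells carry a modified cAMP-gated CNG channel and express endogenous PDE4; plated 1000 cells/well, compounds up to 22.9 uM final. Membrane-potential dye fluorescence (ex 535/em 590) was read; parental cells received 10 uM forskolin + 100 uM RO 20-1724.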
Sequence of 3',5'-cyclic-AMP phosphodiesterase 4B (Homo sapiens) (Q07343 whole entry, looked up): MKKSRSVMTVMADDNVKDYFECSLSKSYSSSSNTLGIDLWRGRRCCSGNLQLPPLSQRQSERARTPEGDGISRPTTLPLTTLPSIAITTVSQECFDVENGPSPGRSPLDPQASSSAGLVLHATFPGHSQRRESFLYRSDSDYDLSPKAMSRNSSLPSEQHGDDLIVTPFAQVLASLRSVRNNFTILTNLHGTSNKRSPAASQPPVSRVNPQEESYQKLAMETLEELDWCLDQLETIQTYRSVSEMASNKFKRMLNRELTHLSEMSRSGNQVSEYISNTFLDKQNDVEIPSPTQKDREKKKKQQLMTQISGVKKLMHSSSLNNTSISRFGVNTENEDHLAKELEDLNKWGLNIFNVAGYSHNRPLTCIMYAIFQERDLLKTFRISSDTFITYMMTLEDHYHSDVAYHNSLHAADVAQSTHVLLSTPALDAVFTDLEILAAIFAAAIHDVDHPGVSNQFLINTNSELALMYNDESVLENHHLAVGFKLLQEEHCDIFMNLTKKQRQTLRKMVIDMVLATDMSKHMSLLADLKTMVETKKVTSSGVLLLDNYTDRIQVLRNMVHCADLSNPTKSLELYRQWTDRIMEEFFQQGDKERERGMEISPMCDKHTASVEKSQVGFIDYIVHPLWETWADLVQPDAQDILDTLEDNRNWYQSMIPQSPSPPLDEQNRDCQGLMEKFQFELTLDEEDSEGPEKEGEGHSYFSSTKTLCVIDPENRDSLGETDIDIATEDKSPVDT
A general note: qHTS replaces the single test concentration by a dilution series.

Experiment [6] addresses Ubiquitin carboxyl-terminal hydrolase 1 (Homo sapiens) (UniProt O94782). As to the kind of experiment: Inhibitors of USP1/UAF1: Pilot qHTS (AID 504865).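 Further: rhodamine fluorescence freed from ubiquitin-rhodamine substrate followed over time; top concentration of the series differs between compounds; nearly all actives have a fitted effect of over 35% in size.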 The method in brief: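 Enzyme-free wells gave the negative control, while test wells held 1nM USP1/UAF1 preincubated with compound for 15 min at room temperature. Ub-Rho at 150nM final started the reaction, and fluorescence at 480/540 nm was recorded kinetically.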

Experiment [7] has as its target DNA dC->dU-editing enzyme APOBEC-3G (Homo sapiens) (UniProt Q9HC16). As to the kind of experiment: qHTS for inhibitors of Vif-A3G interactions: Validation (AID 588379). In outline:
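HeLa cells stably expressing Vif and A3G-eYFP, 700 cells/well, incubated overnight at 37 deg C, then exposed to compound overnight at 37 deg C. Inhibition of Vif-mediated degradation read as increased yellow fluorescence (Ex 488/Em 500-530) by laser-scanning cytometry.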

Experiment [8] deals with Zika virus NS2B-NS3 protease. Briefly: Primary screen GU AMC qHTS for Zika virus inhibitors (AID 1347154). Further: nearly all actives have a fitted effect of over 70% in size. In outline: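 Unlinked Zika NS2B hydrophilic domain/NS3 protease domain noncovalent complex (25 nM final) in 10 mM Tris-HCl pH 8.0, 0.01% Tween 20, with AMC peptide substrate. Fluorescence (ex 340, em 450 nm) change over 15 min, room temperature; percent inhibition fitted to 4-parameter Hill equation.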

A short description of experiment [9]: Primary qHTS for small molecule stabilizers of the endoplasmic reticulum resident proteome: Secreted ER Calcium Modulated Protein (SERCaMP) assay (AID 1508630). In outline:
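GLuc-SERCaMP-expressing SH-SY5Y cells, pretreated 16 h with compound, are challenged with thapsigargin to empty ER calcium stores; after 4 h, coelenterazine is added directly to the medium and luminescence is imaged.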

A number with no mark means an inactive call. Inconclusive results are not listed. Active and inactive are the calls of the source. Unless noted, the call rests on the fitted dose curve; in most records, active means well fitted curve in the direction sought with a large enough effect; inconclusive means small, poorly fitted or top-dose-only effect, or another doubt; inactive means no such curve, though single readings can be large; an effect the other way counts as inactive or inconclusive. A value given as a limit tells only on which side of the number the result lay.

Sequence of Glucocorticoid receptor (Homo sapiens) (P04150 whole entry, looked up, the tested form may be a part): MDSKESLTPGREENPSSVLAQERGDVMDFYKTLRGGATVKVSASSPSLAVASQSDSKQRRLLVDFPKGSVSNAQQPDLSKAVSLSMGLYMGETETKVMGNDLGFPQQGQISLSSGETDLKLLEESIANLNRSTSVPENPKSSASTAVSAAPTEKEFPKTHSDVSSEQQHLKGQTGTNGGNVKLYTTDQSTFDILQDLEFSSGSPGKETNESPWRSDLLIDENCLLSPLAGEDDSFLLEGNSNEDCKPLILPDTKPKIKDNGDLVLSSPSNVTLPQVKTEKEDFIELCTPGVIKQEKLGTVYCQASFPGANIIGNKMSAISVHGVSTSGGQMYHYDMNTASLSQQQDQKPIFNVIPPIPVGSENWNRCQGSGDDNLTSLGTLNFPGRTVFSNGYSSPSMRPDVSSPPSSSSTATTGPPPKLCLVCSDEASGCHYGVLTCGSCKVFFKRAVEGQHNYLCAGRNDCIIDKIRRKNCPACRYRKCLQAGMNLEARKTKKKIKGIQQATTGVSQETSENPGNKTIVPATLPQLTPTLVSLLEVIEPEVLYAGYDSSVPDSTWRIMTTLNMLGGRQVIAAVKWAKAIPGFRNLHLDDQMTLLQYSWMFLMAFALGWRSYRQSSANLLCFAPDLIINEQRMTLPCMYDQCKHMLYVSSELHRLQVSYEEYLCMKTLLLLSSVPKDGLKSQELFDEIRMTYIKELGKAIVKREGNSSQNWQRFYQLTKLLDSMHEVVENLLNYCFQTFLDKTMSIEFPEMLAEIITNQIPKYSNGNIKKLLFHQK
Sequence of Cytochrome P450 1A2 (Homo sapiens) (P05177 whole entry, looked up): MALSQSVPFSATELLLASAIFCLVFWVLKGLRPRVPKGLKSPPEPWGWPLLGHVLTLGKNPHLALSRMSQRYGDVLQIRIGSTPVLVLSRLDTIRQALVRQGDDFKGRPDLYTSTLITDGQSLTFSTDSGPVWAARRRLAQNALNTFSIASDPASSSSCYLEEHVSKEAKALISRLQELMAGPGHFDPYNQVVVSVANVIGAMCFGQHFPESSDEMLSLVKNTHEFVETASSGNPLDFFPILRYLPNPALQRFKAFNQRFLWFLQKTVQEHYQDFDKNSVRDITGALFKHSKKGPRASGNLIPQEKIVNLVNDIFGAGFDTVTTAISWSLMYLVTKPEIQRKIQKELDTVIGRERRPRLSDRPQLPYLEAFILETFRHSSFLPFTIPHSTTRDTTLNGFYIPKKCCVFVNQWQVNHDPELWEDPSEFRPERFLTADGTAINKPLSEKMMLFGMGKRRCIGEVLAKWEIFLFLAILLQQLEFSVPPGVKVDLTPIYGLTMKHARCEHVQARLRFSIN
Sequence of DNA dC->dU-editing enzyme APOBEC-3G (Homo sapiens) (Q9HC16 whole entry, looked up): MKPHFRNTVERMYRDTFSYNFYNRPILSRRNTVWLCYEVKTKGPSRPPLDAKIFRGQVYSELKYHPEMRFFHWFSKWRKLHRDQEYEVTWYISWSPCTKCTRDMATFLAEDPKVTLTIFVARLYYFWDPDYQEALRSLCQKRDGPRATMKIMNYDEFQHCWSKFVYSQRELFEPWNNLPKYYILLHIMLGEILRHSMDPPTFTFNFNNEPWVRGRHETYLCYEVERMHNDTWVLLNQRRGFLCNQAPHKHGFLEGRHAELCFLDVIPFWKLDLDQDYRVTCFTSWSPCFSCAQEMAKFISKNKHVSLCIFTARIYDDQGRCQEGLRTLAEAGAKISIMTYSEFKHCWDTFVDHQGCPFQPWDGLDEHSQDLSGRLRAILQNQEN
Sequence of Ubiquitin carboxyl-terminal hydrolase 1 (Homo sapiens) (O94782 whole entry, looked up): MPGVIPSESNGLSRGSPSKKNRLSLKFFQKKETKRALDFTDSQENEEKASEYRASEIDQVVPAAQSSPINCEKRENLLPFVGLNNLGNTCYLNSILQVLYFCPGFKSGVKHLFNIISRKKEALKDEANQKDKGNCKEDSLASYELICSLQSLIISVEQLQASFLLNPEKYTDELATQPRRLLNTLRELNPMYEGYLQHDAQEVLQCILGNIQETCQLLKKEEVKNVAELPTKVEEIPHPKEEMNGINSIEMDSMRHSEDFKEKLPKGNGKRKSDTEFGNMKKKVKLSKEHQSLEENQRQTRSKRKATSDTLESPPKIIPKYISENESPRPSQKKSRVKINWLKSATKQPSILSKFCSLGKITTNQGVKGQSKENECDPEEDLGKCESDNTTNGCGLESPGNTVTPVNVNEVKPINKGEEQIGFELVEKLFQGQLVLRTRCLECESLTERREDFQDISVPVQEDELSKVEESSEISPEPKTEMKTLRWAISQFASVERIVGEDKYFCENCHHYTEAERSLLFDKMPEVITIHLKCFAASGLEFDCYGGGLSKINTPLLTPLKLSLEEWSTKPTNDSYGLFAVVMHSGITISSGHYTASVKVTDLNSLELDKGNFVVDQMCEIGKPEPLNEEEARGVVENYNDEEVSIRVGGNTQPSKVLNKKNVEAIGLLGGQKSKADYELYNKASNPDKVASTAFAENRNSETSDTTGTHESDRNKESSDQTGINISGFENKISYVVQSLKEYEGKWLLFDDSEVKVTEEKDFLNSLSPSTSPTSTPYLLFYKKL

Consider `COC(=O)Nc1ccc2[nH]cc(CCNC(C)=O)c2c1`, for which the Potency in [1] is 0.316 µM (active); in experiment [2], above 46 µM; in experiment [3] it was above 46 µM. In addition, the Potency entry in experiment [4], in experiment [5], in experiment [6], in experiment [7], in experiment [8] and in experiment [9] was “inactive” throughout.

The values are drawn from PubChem BioAssay (NCATS).
